A selection: hits, their analogues and other compounds. The true share with any hit is near 4%.
Rv3671c protease: inhibits the M. tuberculosis serine protease Rv3671c. inhibition, % at 5.96 µM. P9WHR9. AID 2606. 320,000 tested, 0.048% active; in the data active means inhibition above about 38%;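 further: extracellular domain of Rv3671c used as enzyme; 0% = enzyme with DMSO and 100% = no enzyme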
GDH-TPI counter-1: inhibits GDH-TPI coupling enzymes, artifact for Mtb FBA screen; 360,000 tested, 1.2% active; GDH-TPI coupled enzyme counterscreen, NADH absorbance; inhibition, % at 4.8 µM; in the data active means inhibition above about 30%;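 further: 0% = DMSO wells and 100% = wells lacking the enzyme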
RecA splice inh: Mtb RecA intein splicing inhibition. P9WHJ3. cell-free RecA intein splicing, fluorescence. inhibition, % (no concentration beside the values). 290,000 tested, 0.75% active. AID 2221; in the data active means inhibition above about 30%;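 further: 0% = vehicle wells and 100% = reference inhibitor control wells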
Target sequence (P9WHJ3 whole entry, looked up, canonical isoform): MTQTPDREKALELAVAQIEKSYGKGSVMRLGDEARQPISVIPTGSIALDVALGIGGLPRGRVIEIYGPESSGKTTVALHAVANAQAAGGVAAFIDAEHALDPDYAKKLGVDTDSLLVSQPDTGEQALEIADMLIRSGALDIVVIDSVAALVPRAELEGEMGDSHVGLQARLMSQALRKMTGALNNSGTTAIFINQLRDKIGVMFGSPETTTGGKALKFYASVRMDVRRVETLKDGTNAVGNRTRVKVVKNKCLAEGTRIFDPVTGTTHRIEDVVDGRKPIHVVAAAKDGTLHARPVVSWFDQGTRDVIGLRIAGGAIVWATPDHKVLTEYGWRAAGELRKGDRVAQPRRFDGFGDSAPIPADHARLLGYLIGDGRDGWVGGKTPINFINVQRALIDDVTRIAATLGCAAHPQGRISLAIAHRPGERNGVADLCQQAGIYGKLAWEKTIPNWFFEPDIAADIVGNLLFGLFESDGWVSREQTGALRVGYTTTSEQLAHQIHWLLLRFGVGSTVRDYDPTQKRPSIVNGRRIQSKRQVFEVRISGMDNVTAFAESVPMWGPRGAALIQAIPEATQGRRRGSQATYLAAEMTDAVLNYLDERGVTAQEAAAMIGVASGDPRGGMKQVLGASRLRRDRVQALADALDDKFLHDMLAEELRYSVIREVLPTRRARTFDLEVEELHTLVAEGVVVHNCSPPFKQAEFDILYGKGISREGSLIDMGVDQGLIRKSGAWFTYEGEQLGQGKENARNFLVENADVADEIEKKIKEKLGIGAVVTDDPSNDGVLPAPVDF
Mtb bLac sens: beta-lactam sensitization of Mtb H37Rv; 330,000 tested, 0.27% active; M. tuberculosis H37Rv growth with meropenem, percent inhibition; inhibition, % at 25 µM; AID 434955; call rule not given here;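 further: growth measured after seven days incubation then overnight dye step; 0% = bacteria only wells and 100% = bacteria with antibiotic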
Mtb UGM inh: Mtb UDP-galactopyranose mutase inhibition; P9WIQ1; purified UGM, fluorescence polarization probe displacement; inhibition, % at 10 µM; 320,000 tested, 0.06% active; AID 504406; in the data active means inhibition above about 10%, passing the limit was not always enough
Mtb FBA inh: Mtb fructose-bisphosphate aldolase inhibition. purified M. tuberculosis FBA, fluorescence read-out. inhibition, % at 1 µM. 360,000 tested, 2.3% active. AID 588726;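 further: 0% = vehicle and 100% = reference inhibitor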
Mtb FBA inh conf: Mtb FBA inhibition, confirmed; shares compounds with Mtb FBA inh; purified M. tuberculosis FBA, fluorescence read-out; inhibition, % at 1 µM; 5,600 tested, 78% active;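 further: 0% = vehicle wells and 100% = reference inhibitor wells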
GDH-TPI counter-2: inhibits GDH-TPI coupling enzymes, flagging Mtb FBA hits | inhibition, % at 1 µM | 5,600 tested, 81% active | AID 652141 | GDH-TPI coupled enzyme counterscreen, fluorescence | shares compounds with Mtb FBA inh; in the data active means inhibition above about 10%
GDH-TPI DR: inhibits GDH-TPI coupling enzymes in dose response; shares compounds with Mtb FBA inh; GDH-TPI coupled enzyme assay, fluorescence, artifact counterscreen; IC50, µM; 170 tested, 79% active; call rule not given here
* = called active by the depositor. Unless noted, no stated cut-off is given here; in the data, active means inhibition above about 27%; inactive means the rest.

O=c1[nH]c(N/N=C/c2cc3c(cc2[N+](=O)[O-])OCO3)nc2ccccc12 was read as Rv3671c protease 1, GDH-TPI counter-1 -3, RecA splice inh -1, Mtb bLac sens -3, Mtb UGM inh 0 and Mtb FBA inh 4.
For COc1cc(-c2nc3ccc(C)cn3c2NCc2ccccc2)ccc1-c1cccc(Cl)c1 the results were Rv3671c protease 6, GDH-TPI counter-1 9, Mtb bLac sens 26, Mtb UGM inh 0, Mtb FBA inh 40*, Mtb FBA inh conf 8 and GDH-TPI counter-2 -2.
For CCOC(=O)Cn1nc2oc(=O)c(CCN3CCN(c4ccccc4OC)CC3)c(C)c2c1C the results were GDH-TPI counter-1 6 and Mtb FBA inh 2.
`N#Cc1cc2c(=O)n3ccccc3nc2n(-c2ccc(Cl)cc2)c1=O` gave Rv3671c protease 1, GDH-TPI counter-1 2, RecA splice inh -125, Mtb bLac sens -2, Mtb UGM inh -1, Mtb FBA inh 49*, Mtb FBA inh conf 10 and GDH-TPI counter-2 -5.
CC1(C(=O)NCc2ccc3c(c2)OCO3)CCN1C(=O)CC1CCCC1 (configuration not stated) was read as GDH-TPI counter-1 2 and Mtb FBA inh -1.
For O=C(CSc1nnnn1-c1ccc(F)cc1)Nc1ccccc1F the results were GDH-TPI counter-1 -3, RecA splice inh 1, Mtb bLac sens 1, Mtb UGM inh -3 and Mtb FBA inh -2.
`Cc1nn(C)c(C)c1NC(=O)COc1ccc(Cl)cc1Br` gave Rv3671c protease -18, GDH-TPI counter-1 2, Mtb bLac sens -10, Mtb UGM inh -2 and Mtb FBA inh 0.
For CCN1C[C@@H]2[C@@H]3C(=O)N(Cc4ccccc4)C(=O)[C@@H]3[C@](C)(C1=O)N2C(=O)c1ccccc1 the results were GDH-TPI counter-1 -7 and Mtb FBA inh -2.
COc1ccccc1-c1nnc(SCC(=O)Nc2cccnc2Cl)n1C was read as Rv3671c protease 5, GDH-TPI counter-1 9, Mtb bLac sens -1, Mtb UGM inh 0 and Mtb FBA inh 1.
For OCCNc1nc(-c2ccccc2)c2ccccc2n1 the results were Rv3671c protease 4, GDH-TPI counter-1 17, RecA splice inh -18, Mtb bLac sens 1, Mtb UGM inh 1, Mtb FBA inh 52*, Mtb FBA inh conf 171* and GDH-TPI counter-2 148*.
Cc1ccc(C(=O)N(C)CCOc2ccccc2)cc1S(=O)(=O)N1CCOCC1 was read as Rv3671c protease -3, GDH-TPI counter-1 5, Mtb bLac sens -4, Mtb UGM inh 1 and Mtb FBA inh -1.
Screening Cc1ccc(C(=O)n2c(-c3ccccc3)cnc2SCC(=O)Nc2ccccc2)cc1 returned Rv3671c protease 9, GDH-TPI counter-1 -4, RecA splice inh 7, Mtb bLac sens -2, Mtb UGM inh -1 and Mtb FBA inh -1.
`Cc1ccc(-c2cc3nc(-c4ccccc4)cc(NCCCO)n3n2)cc1` gave GDH-TPI counter-1 12, Mtb FBA inh 83*, Mtb FBA inh conf 72* and GDH-TPI counter-2 54*.
`COc1ccc2c(C)cc(=O)oc2c1C` gave Rv3671c protease 8, GDH-TPI counter-1 2, RecA splice inh 3, Mtb bLac sens 2, Mtb UGM inh -2, Mtb FBA inh 54*, Mtb FBA inh conf active and GDH-TPI counter-2 196*.
COc1ccccc1-c1cc2nc(-c3ccccc3)cc(N3CCN(C(=O)c4ccco4)CC3)n2n1 was read as GDH-TPI counter-1 6, Mtb FBA inh 48*, Mtb FBA inh conf 54* and GDH-TPI counter-2 43*.

From PubChem
